Source: the supplement of paper PMC12067093, “Discovery and optimisation of a covalent ligand for TRIM25 and its application to targeted protein ubiquitination” (Chemical Science, 2025)
The full data set covers some 21,000 targets. This sample favours those with the largest changes.

compound: CC1Cc2ccccc2N1C(=O)C1CCCN(C1)C(=O)CCl (mixture of isomers) [TRIM25 ligand 11 (diastereomer mixture)]; assay: probe-labelled cysteine peptide fold change vs DMSO (competition) (log2 fold change); higher = less target engagement (more negative = stronger competition); settings: 10 µM; THP-1; incubation time: 4 h
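Note: competitive chemoproteomic profiling in live THP-1 cells with an iodoacetamide desthiobiotin (IA-DTB) probe, comparing probe-labelled peptide intensities in compound-treated cells against DMSO-treated controls.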

UniProt Q8TE77, sequence (Q8TE77 whole entry, looked up): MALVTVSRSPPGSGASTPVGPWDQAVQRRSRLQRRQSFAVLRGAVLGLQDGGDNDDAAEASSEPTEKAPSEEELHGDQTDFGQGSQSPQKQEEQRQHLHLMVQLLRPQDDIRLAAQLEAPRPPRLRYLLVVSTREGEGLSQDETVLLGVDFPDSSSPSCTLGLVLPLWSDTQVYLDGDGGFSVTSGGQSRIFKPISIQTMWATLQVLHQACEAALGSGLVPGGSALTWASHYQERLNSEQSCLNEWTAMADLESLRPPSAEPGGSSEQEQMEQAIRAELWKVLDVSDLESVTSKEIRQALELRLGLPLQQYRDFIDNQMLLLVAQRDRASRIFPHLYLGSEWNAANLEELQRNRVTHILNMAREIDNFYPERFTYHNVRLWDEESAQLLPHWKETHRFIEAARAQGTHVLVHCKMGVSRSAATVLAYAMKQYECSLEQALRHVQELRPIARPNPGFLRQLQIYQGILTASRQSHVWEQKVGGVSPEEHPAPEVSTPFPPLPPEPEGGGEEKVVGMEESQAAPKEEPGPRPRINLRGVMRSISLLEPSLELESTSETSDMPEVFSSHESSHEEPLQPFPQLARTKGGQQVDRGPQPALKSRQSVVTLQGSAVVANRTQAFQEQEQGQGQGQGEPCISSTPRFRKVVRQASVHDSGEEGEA
UniProt Q86TJ2, sequence (Q86TJ2 whole entry, looked up): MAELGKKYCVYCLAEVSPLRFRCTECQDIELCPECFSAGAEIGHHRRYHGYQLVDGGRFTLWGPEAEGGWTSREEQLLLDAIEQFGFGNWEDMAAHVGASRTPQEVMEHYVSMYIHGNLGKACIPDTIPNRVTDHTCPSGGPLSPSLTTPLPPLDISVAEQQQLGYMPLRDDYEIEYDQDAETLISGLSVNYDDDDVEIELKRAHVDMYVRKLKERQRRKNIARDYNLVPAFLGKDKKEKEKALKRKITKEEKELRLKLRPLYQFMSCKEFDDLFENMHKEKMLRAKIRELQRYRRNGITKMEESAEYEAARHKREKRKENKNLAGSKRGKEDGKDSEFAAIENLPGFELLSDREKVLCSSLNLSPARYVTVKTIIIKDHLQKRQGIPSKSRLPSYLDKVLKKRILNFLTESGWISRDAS
UniProt Q9Y5B9, sequence (Q9Y5B9 whole entry, looked up): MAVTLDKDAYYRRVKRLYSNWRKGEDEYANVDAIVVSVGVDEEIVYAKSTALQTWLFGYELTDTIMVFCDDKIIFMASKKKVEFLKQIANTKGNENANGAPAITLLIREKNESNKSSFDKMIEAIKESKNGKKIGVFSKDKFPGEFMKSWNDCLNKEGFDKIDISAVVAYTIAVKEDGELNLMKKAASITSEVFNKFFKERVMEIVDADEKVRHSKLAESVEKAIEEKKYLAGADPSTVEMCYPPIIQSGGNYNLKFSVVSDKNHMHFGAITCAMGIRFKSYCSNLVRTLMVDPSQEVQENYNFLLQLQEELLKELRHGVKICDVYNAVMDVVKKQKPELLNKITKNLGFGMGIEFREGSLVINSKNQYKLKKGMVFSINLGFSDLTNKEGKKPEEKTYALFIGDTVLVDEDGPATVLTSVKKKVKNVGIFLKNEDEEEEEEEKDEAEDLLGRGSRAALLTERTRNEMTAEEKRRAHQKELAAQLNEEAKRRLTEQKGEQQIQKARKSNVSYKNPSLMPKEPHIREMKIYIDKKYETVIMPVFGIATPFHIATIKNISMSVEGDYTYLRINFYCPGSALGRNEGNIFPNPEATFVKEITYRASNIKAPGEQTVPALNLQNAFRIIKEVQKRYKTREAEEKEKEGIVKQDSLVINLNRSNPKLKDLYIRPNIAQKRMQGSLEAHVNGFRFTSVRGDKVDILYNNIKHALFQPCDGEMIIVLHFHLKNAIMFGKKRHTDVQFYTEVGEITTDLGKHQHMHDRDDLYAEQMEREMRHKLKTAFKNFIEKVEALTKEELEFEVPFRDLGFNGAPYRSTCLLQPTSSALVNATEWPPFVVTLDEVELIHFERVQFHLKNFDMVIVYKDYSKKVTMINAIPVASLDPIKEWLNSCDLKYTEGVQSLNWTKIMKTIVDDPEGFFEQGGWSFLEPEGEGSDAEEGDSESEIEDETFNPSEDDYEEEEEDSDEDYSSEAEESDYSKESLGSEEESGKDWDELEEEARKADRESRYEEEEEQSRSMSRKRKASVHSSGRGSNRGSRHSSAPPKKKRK
UniProt Q01085, sequence (Q01085 whole entry, looked up): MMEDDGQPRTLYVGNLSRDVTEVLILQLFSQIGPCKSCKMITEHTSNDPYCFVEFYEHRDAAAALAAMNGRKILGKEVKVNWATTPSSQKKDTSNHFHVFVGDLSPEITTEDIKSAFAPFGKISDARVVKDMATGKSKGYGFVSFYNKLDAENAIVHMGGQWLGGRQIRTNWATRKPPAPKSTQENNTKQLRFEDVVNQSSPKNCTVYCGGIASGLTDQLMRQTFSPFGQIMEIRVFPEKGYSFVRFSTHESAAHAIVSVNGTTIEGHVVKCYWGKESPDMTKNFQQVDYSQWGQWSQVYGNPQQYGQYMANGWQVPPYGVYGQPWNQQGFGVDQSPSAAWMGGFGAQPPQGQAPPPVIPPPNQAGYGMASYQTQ
UniProt Q8WUH2, sequence (Q8WUH2 whole entry, looked up): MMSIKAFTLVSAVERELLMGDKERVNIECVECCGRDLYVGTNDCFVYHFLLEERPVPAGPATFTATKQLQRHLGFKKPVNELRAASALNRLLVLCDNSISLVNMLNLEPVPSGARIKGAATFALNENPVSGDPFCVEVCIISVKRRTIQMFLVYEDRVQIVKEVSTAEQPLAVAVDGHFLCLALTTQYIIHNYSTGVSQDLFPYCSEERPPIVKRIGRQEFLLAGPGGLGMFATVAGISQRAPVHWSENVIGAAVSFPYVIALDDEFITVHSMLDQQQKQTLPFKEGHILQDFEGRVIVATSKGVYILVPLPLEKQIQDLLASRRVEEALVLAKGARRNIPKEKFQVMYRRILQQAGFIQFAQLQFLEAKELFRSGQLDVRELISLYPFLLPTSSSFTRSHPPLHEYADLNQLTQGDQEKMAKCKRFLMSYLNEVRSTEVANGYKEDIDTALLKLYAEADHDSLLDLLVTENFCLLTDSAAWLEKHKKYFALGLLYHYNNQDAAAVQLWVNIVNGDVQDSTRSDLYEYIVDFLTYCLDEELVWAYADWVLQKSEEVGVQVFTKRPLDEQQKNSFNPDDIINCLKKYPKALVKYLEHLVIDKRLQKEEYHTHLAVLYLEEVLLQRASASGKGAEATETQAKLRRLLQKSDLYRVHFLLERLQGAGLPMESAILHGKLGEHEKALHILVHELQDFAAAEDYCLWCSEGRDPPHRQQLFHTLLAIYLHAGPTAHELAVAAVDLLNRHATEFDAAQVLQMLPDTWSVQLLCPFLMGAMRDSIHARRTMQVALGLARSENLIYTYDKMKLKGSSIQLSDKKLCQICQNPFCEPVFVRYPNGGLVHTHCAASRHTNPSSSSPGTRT
UniProt P07996, sequence (P07996 whole entry, looked up): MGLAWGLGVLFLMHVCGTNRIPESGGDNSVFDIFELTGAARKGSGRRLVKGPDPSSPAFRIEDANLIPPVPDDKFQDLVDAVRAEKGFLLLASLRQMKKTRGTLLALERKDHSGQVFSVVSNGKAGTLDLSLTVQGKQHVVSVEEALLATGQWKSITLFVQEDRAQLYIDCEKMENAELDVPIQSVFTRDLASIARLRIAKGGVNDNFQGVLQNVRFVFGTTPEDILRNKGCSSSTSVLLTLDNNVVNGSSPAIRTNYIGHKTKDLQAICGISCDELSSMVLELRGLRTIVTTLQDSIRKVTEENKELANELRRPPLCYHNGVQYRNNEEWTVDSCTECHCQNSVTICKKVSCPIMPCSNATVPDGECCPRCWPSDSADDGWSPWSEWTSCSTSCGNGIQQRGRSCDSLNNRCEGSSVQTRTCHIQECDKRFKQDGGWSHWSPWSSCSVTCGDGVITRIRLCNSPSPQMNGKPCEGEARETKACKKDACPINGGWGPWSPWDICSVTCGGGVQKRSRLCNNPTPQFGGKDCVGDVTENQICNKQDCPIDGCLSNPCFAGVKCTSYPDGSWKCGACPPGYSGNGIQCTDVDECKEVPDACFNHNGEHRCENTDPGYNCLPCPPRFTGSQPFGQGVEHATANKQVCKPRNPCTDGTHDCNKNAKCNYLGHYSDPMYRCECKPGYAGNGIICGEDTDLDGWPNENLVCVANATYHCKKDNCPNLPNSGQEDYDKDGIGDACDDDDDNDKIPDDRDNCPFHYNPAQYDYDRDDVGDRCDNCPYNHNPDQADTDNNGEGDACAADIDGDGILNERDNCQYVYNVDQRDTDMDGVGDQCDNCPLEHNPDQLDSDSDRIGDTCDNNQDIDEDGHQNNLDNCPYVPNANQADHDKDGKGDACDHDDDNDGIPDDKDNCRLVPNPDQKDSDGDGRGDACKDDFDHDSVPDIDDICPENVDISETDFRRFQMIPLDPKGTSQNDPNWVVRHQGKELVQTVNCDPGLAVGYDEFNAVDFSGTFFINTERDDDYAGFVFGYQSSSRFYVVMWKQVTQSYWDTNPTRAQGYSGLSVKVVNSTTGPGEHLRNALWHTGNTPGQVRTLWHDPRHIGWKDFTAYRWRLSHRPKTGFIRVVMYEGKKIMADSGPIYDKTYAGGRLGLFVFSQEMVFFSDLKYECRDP
UniProt P53597, sequence (P53597 whole entry, looked up): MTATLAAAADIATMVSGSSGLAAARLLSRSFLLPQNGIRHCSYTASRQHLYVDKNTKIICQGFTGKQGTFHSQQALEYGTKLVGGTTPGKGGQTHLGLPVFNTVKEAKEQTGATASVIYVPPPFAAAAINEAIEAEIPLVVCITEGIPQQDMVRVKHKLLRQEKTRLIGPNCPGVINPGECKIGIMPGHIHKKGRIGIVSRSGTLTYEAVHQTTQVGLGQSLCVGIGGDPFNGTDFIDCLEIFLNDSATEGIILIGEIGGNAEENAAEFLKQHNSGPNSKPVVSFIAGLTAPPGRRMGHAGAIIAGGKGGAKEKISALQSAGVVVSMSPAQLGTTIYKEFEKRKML

Target	probe-labelled cysteine peptide fold change
THBS1_P07996_754_IPDDRDNCPFHYNPAQYDYDRDDVGDR (UniProt P07996)	0.813
TMEM94_Q12767_381_CIWGHFLR (UniProt Q12767)	-0.00858
TDRD7_Q8NHU6_284_EDLNQGILQQFEHWPHICTVEK (UniProt Q8NHU6)	0.0148
THOC2_Q8NI27_743_DALLDHDLALPLCLLMAQQR (UniProt Q8NI27)	0.0629
TLE1_Q04724_47_IKEEFQFLQAQYHSLKLECEK<|>TLE2_Q04725_46_IKEEFQFLQAQYHSLKLECEK (UniProt Q04725+Q04724)	-0.573
TOP2B_Q02880-2_7_SGGCGAGAGVGGGNGALTWVNNAAK (UniProt Q02880)	-0.0783
TIAL1_Q01085_205+209_NCTVYCGGIASGLTDQLMR (UniProt Q01085)	0.161
TGFBRAP1_Q8WUH2_32_VNIECVECCGR (UniProt Q8WUH2)	-0.0319
TCEAL3_Q969E4_44_TECEGKREDEGEPGDEGQLEDEGSQEK (UniProt Q969E4)	-0.32
SUCLG1_P53597_172_LIGPNCPGVINPGECK (UniProt P53597)	-0.0627
SSH3_Q8TE77_634_TQAFQEQEQGQGQGQGEPCISSTPR (UniProt Q8TE77)	-0.0571
TBCD_Q9BTW9_457_GACSVGTNVR (UniProt Q9BTW9)	0.145
TET3_O43151_1381_GKPWSPCK (UniProt O43151)	-0.294
TADA2B_Q86TJ2_32+35_CTECQDIELCPECFSAGAEIGHHR (UniProt Q86TJ2)	0.502
SUPT16H_Q9Y5B9_574_INFYCPGSALGR (UniProt Q9Y5B9)	0.121
